{
  "source": "PubChem BioAssay AID1233",
  "about": "(SRMLSC, 2008)",
  "note": "Results with a measured potency or affinity are listed apart. The source made the active and inactive calls.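 The calls were made as follows: active = a dose-response curve fit returns a half-maximal inhibitory concentration, extrapolated values included; inactive = the fit returns no such concentration.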",
  "data": [
    {"biological_target": "HMG-CoA reductase [Enterococcus faecalis] (UniProt Q9FD70)", "test": "inhibitors of E. faecalis class II HMGR, confirmation, biochemical, Enterococcus faecalis (AID 1233)", "conditions": "purified E. faecalis HMGR, NADPH absorbance 340 nm kinetics; series mostly up to 100 µM", "values": [
      {"smiles": "COc1cc2c(cc1OC)CN(C(C)C(=O)N1CCc3ccccc31)CC2", "note": "(stereo not drawn)", "outcome": "inactive"},
      {"smiles": "Cc1ccc2nc(-c3cc(N)cc(N)c3)oc2c1", "outcome": "inactive"},
      {"smiles": "Cc1ccccc1-c1oc(C)c(C)[n+]1[O-]", "outcome": "inactive"},
      {"smiles": "Cc1ccc(Cn2nnc3c(=O)n(CC(=O)NCc4ccco4)cnc32)cc1", "outcome": "inactive"},
      {"smiles": "Cc1cc(NC(=O)c2c(F)cccc2Cl)no1", "outcome": "inactive"},
      {"smiles": "C#CCn1c(-c2cccs2)nc2ccccc21", "outcome": "inactive"},
      {"smiles": "CC(C(=O)NC1CCCc2ccccc21)N1CCN(c2ccc(F)cc2)CC1", "note": "(stereo not drawn)", "outcome": "inactive"},
      {"smiles": "S=C(NCc1ccccc1)N1CCN(c2cccc(Cl)c2)CC1", "outcome": "inactive"},
      {"smiles": "COc1ccc(CCNc2ccncn2)cc1", "outcome": "inactive"},
      {"smiles": "CCCCc1c(O)nc(SCC(=O)c2ccccc2)[nH]c1=O", "outcome": "inactive"},
      {"smiles": "Cn1c(SCC(=O)N2CCCC2=O)nnc1-c1ccccc1F", "outcome": "inactive"},
      {"smiles": "O=C(CSc1nc(-c2ccccc2)cs1)N1CCc2ccccc21", "outcome": "inactive"},
      {"smiles": "Cc1ccc(CN(C)CC(=O)Nc2ccc3c(c2)CCC3)cc1", "outcome": "inactive"},
      {"smiles": "COc1ccc(CNC(=O)COC(=O)[C@H](Cc2c[nH]c3ccccc23)NC(=O)c2cccs2)cc1", "outcome": "inactive"},
      {"smiles": "COc1ccc(-n2c(SCC(N)=O)nc3sc4c(c3c2=O)CCN(C)C4)cc1", "outcome": "inactive"},
      {"smiles": "CCn1c2ccccc2c2cc(CNCc3ccc(OC)cc3OC)ccc21", "outcome": "inactive"},
      {"smiles": "CC(=O)N1CCN(S(=O)(=O)c2ccc(C)c([N+](=O)[O-])c2)C1C(C)C", "note": "(stereo not drawn)", "outcome": "inactive"},
      {"smiles": "Cc1ccc(NC(=O)c2ccc3nc[nH]c3c2)c(O)c1", "outcome": "inactive"},
      {"smiles": "Cc1ccc(C(=O)c2c(NC(=O)c3ccccc3)sc(C)c2C)cc1", "outcome": "inactive"},
      {"smiles": "COC(=O)C(C)n1cnc2c(nnn2-c2ccc(OC)cc2)c1=O", "note": "(stereo not drawn)", "outcome": "inactive"},
      {"smiles": "N#Cc1nc(COc2ccc(-c3ccccc3)cc2)oc1NCCCN1CCOCC1", "outcome": "inactive"},
      {"smiles": "CN(C)C(=O)CSc1n[nH]c(=O)[nH]c1=O", "outcome": "inactive"},
      {"smiles": "CC(=O)c1ccc(NC(=O)c2ccc(NC(=O)CCS(=O)(=O)c3cccs3)cc2)cc1", "outcome": "inactive"},
      {"smiles": "COc1ccc(CN2CCN(CCC(C)C)C(CCO)C2)cc1Cn1cccn1", "note": "(stereo not drawn)", "outcome": "inactive"},
      {"smiles": "Cc1cccc(S(=O)(=O)Nc2ccc(-c3cn4ccccc4n3)cc2)c1", "outcome": "inactive"},
      {"smiles": "CCOc1ccc(C2C(C#N)=C(N)Oc3cc(C)oc(=O)c32)cc1", "note": "(stereo not drawn)", "outcome": "inactive"},
      {"smiles": "Cc1ccc(S(=O)(=O)ON2C(=O)c3ccccc3C2=O)c(C)c1", "outcome": "inactive"},
      {"smiles": "NS(=O)(=O)c1ccc(N2C(=O)C3C4CC(C(Br)C4Br)C3C2=O)cc1", "note": "(stereo not drawn)", "outcome": "inactive"},
      {"smiles": "O=C(CCc1nc2ccccc2c(=O)[nH]1)N1CCN(C/C=C/c2ccccc2)CC1", "outcome": "inactive"},
      {"smiles": "CCc1c(C)nc2c(C#N)c(C)[nH]n2c1=O", "outcome": "inactive"},
      {"smiles": "Cc1cnc(NC(=O)c2cc3ccccc3o2)s1", "outcome": "inactive"},
      {"smiles": "CCc1nnc(NC(=O)CN2CCN(c3nc(-c4ccccc4)cs3)CC2)s1", "outcome": "inactive"},
      {"smiles": "COCCCNC(=O)CN(c1cc(Cl)ccc1OC)S(=O)(=O)c1ccc(C)c([N+](=O)[O-])c1", "outcome": "inactive"},
      {"smiles": "O=C(O)CCC(=O)NC(c1ccccc1)c1ccccc1", "outcome": "inactive"},
      {"smiles": "CCCCCOC(=O)Cn1c(N2CCOCC2)nc2c1c(=O)[nH]c(=O)n2C", "outcome": "inactive"},
      {"smiles": "O=[N+]([O-])c1ccc(N2CCCCC2)c(-c2nn[nH]n2)c1", "outcome": "inactive"},
      {"smiles": "NC1=NC(=O)S/C1=C\\c1ccc(F)cc1", "outcome": "inactive"},
      {"smiles": "COc1cccc(Nc2nc(C)cc(C)c2C#N)c1", "outcome": "inactive"}
    ]}
  ]
}
